Laboratory results as given in PubChem BioAssay (NCI).
Where “and” joins values, the source holds several entries; their conditions need not be identical. Identical values can stand only once. The panel holds about 83,000 compounds, 20% with a hit somewhere; the sample as a whole holds those more often.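 The test compound was applied at a single concentration to cells in 96-well plates for 48 hours, and percent growth was recorded.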 Calls of active or inactive are those of the source.

Tested on: MDA-MB-435 melanoma
Test: NCI-60 one-dose screen, 48 h (100 = growth as untreated, 0 = no growth, -100 = all killed)
Details: 10 µM
Method: Growth inhibition of the MDA-MB-435 human Melanoma tumor cell line is measured as a screen for anti-cancer activity. Cells are grown in 96 well plates and exposed to the test compound for 48 hours. Compounds are tested at a single concentration, which is 10^-5 M for most compounds. The reported endpoint is percent growth (GI% or GIPRCNT), where numbers from 0 - 100% represent growth inhibition, and numbers from -100% - 0 represent cell death. For example, a value of 40 represents 60% growth inhibition. A value of 0 means no net growth occurred over the course of the experiment. A value of -40 indicates 40% of cells at the beginning of the experiment died by the end of the experiment. A value of -100 means all cells are dead at the end of the experiment.
NCI-60 Human Tumor Cell Lines Screen was performed using the standard one-dose NCI protocol, which is described in more detail at https://dtp.cancer.gov/discovery_development/nci-60/default.htm.
Compounds with GIPRCNT values below 10 were considered active. Activity score was based on GIPRCNT using the following formula: […]
Score is 0 for GIPRCNT values of 100 or above, 50 for GIPRCNT values of 0, and 100 for GIPRCNT values of -100.

Compound	growth
CCCCCCCC[N+]12CN3CN(CN(C3)C1)C2	95% (inactive)
O=[P+](O)c1ccccc1	118% (inactive)
O=[N+]([O-])/C=C\c1ccc2c(c1)OCO2	-14.8% (active)
CC(C)c1cc([N+](=O)[O-])cc([N+](=O)[O-])c1O	108% (inactive)
O=C1CCC(=O)N1SC(Cl)(Cl)Cl	102% (inactive)
NNc1ccccc1	88.6% (inactive)
COC(C(=O)C(O)C(C)O)C1Cc2cc3cc(OC4CC(OC(C)=O)C(OC5CC(O)C(OC)C(C)O5)C(C)O4)cc(O)c3c(O)c2C(=O)C1OC1CC(OC2CC(OC3CC(C)(O)C(OC(=O)C(C)C)C(C)O3)C(O)C(C)O2)C(O)C(C)O1 (stereo not given)	-89.4% (active)
COC(=O)C1C(O)C(C)C(O)C(C)/C=C\C=C(C)C(=O)Nc2c(C)c(OC(C)=O)c3c(c2O)C(=O)C(C)=C2OCOC(=C23)C(C)=CC(C)(O)C(O)C(C)C1O (stereo not given)	100% (inactive)
NC(Cc1ccccc1)c1ccccc1 (stereo not given)	106% (inactive) and 102% (inactive)
[Cl][Sn]([c]1ccccc1)([c]1ccccc1)[c]1ccccc1	-83.9% (active)
O=[N+]([O-])c1cc[n+]([O-])c2ccccc12	-70.7% (active)
O=[N+]([O-])/C=C/c1ccc([N+](=O)[O-])cc1	-48.9% (active) and 81.1% (inactive)
COc1cc2c(cc1OC)C13CCN4CC5=CCOC6CC(=O)N2C1C6C5CC43 (stereo not given)	112% (inactive) and 110% (inactive)
O=C(CBr)Nc1ccc(Cl)cc1	87% (inactive)
COC12c3c(C)cc(O)c4c(=O)occ(c34)C(=O)C1C13COC(=O)c4c(O)cc(C)c(c41)C(=O)C2C3OC(C)=O (stereo not given)	173% (inactive)
O=C1C=Cc2ccccc2C1=O	5.35% (active)
CCOP(=O)(OCC)/C(C#N)=C/c1ccc(Br)cc1	104% (inactive)
O=S(=O)(F)c1ccc(Cl)cc1	108% (inactive)
CN(CCCl)c1ccc(/C=C/C2=[N+](C)c3ccccc3C2(C)C)cc1	12% (inactive)
O=[N+]([O-])c1ccc(N(CCO)CCO)c2c1no[n+]2[O-]	2.88% (active)

Compound	growth
S=C=NCCc1ccccc1	66.4% (inactive)
C=NCC#N	100% (inactive) and 113% (inactive)
CCOP(=O)(OCC)C(O)c1ccccc1Cl (stereo not given)	119% (inactive)
O=[N+]([O-])c1ccc(N2CCOCC2)c2c1no[n+]2[O-]	29.2% (inactive)
C/C1=C\[C@H](C)C[C@H](C)OC(=O)C[C@H](c2ccc(O)cc2)NC(=O)[C@@H](Cc2c(Br)[nH]c3ccccc23)N(C)C(=O)[C@H](C)NC(=O)[C@@H](C)C1	-12.2% (active)
COc1cc2c(c(OC)c1OC)-c1ccc(O)c(=O)cc1[C@@H](NC(C)=O)CC2	45.6% (inactive)
C/C(=C\c1ccc(Cl)c(Cl)c1)[N+](=O)[O-]	126% (inactive)
COc1cc(/C=C/[N+](=O)[O-])cc(OC)c1OC	-22.4% (active)
CC/C(=C/c1ccc(OC)cc1)[N+](=O)[O-]	15.1% (inactive)
O=c1[nH]c2ccccc2n1C1CCN(CCCC(c2ccc(F)cc2)c2ccc(F)cc2)CC1	-81% (active) and 19% (inactive)
COc1ccccc1/C=C/[N+](=O)[O-]	39.3% (inactive)
O=C(CBr)Nc1ccccc1	102% (inactive)
[Cl][Hg][c]1ccc2ccccc2c1	-76.2% (active)
CC12OOC(c3ccccc31)c1c2ccc2ccccc12 (stereo not given)	46.2% (inactive)
COc1cc([N+](=O)[O-])c2ncccc2c1[N+](=O)[O-]	44.8% (inactive)
O=C1C(=O)c2ccccc2-c2ccccc21	-97.9% (active)
CC/C(=C/c1ccc(OC)cc1OC)[N+](=O)[O-]	46% (inactive)
COc1ccc(/C=C\[N+](=O)[O-])cc1OC	12.3% (inactive) and 31.1% (inactive)
CC[C@@H](C)[C@@H]1NC(=O)C(NC(=O)C(CC(C)C)N(C)C(=O)C2CCCN2C(=O)C(C)O)C(C)OC(=O)C(Cc2ccc(OC)cc2)N(C)C(=O)C2CCCN2C(=O)C(CC(C)C)NC(=O)C(C)C(=O)C(C(C)C)OC(=O)C[C@H]1O (stereo not given in full)	-91.8% (active)
CS(=N)(=O)CCC(N)C(=O)O (stereo not given)	99.8% (inactive)
